Assay results as given in PubChem BioAssay (Tox21).
Values joined by “and” are separate entries in the source; they are usually repeats but may differ in a detail not shown here. Identical values can stand only once. Inconclusive results are not listed. Active and inactive are the calls of the source. Unless noted, calls follow the shape of the dose curve; as a rule, active = well fitted curve in the direction sought with a large enough effect in the repeat runs; inconclusive = weak or mixed curves; inactive = no such curve, though single readings can be large; an effect the other way counts as inactive or inconclusive.

Assays:
[1] = target: Thyrotropin receptor (Homo sapiens) (UniProt P16473); test: qHTS assay to identify small molecule agonists of the thyroid stimulating hormone receptor (TSHR) signaling pathway (AID 1224843; calls by dose curve; also: nearly all actives have a fitted effect of over 45% in size); conditions: TSHR-HEK293 cells, cAMP HTRF, agonist mode, 30 min; series mostly up to 92.4 µM
Sequence of Thyrotropin receptor (Homo sapiens) (P16473 whole entry, looked up): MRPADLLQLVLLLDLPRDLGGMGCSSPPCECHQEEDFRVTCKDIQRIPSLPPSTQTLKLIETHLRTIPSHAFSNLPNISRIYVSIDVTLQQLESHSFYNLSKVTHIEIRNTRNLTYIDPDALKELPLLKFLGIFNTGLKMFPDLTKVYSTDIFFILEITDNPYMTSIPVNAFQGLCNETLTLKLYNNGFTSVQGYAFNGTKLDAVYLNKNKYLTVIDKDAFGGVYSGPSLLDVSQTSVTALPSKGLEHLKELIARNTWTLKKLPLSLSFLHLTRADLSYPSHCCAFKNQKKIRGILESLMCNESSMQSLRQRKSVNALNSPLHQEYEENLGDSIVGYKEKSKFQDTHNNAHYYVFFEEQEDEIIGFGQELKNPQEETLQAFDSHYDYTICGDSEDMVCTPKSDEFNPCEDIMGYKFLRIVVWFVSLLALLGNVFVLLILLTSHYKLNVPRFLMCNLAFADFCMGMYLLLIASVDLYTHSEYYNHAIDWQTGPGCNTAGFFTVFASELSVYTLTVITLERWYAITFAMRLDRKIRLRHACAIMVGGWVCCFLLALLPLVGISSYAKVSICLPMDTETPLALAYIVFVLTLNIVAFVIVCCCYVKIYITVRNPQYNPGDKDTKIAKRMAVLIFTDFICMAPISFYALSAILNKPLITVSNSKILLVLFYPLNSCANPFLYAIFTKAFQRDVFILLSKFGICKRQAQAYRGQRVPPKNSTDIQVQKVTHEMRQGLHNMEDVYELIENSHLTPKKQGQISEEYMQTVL
How it was run: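 Using 15 concentrations per compound in triplicate, cAMP production was monitored in TSHR-HEK293 cells after 30 min compound incubation at RT; HTRF reagents followed, with fluorescence intensity recorded after 1 h.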

[2] = qHTS assay to identify small molecule agonists of the hypoxia (HIF-1) signaling pathway - cell viability counter screen (AID 1224844; calls by dose curve; also: nearly all actives have a fitted effect of over 50% in size); conditions: HRE-bla ME-180 viability, CellTiter-Glo luminescence, 17 h; series mostly up to 76.8 µM
How it was run: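 Same wells as the HIF-1 reporter screen; ME-180 cells carrying HRE-bla, 17 hr treatment at 37C; CellTiter-Glo luminescence read after 30 min at room temperature.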

[3] = qHTS RealTime-Glo MT Cell Viability Assay in HepG2 cells - 24 hour (AID 1224867); conditions: RealTime-Glo luminescence; series mostly up to 76.8 µM; also: nearly all actives have a fitted effect of over 50% in size
How it was run: (§1)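 Cells + NanoLuc/prosubstrate dispensed (600 cells/well) → 5 h at 37 C/5% CO2 → compounds in DMSO transferred → 40 h incubation at 37 C, luminescence read at 0, 8, 16, 24, 32, 40 h.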

[4] = qHTS RealTime-Glo MT Cell Viability Assay in HEK293 cells - 32 hour (AID 1224868); conditions: RealTime-Glo luminescence; series mostly up to 76.8 µM; also: top concentration of the series differs between compounds; nearly all actives have a fitted effect of over 50% in size
How it was run: (§2)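 Tox21 10K qHTS, HEK293, 600 cells/well, RealTime-Glo reagent co-dispensed with cells; 5 h preincubation, compound by pintool, 37 C, luminescence at 0–40 h.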

[5] = A CellTox Green Cytotoxicity Assay to monitor cytotoxicity in HEK293 cells - 0 hour (AID 1224869); conditions: CellTox Green fluorescence; series mostly up to 76.8 µM; also: nearly all actives have a fitted effect of over 50% in size
How it was run: (§3)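 Homogeneous no-lysis format: HEK293 cell suspension mixed with CellTox Green reagent, seeded, incubated 5 h at 37 C/5% CO2, then dosed by pintool with compound in DMSO.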

[6] = qHTS RealTime-Glo MT Cell Viability Assay in HepG2 cells - 40 hour (AID 1224870); conditions: RealTime-Glo luminescence; series mostly up to 76.8 µM; also: nearly all actives have a fitted effect of over 50% in size
How it was run: (§4)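 HepG2 cells mixed with RealTime-Glo MT reagents (NanoLuc plus cell-permeant prosubstrate) were seeded at 600 cells/well, incubated 5 h at 37 C/5% CO2, then pinned with compounds in DMSO; nonlytic luminescence tracked viability during 40 h treatment.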

[7] = A CellTox Green Cytotoxicity Assay to monitor cytotoxicity in HEK293 cells - 40 hour (AID 1224871); conditions: CellTox Green fluorescence; series mostly up to 76.8 µM; also: nearly all actives have a fitted effect of over 45% in size
How it was run: as §3

[8] = qHTS RealTime-Glo MT Cell Viability Assay in HEK293 cells - 16 hour (AID 1224872); conditions: RealTime-Glo luminescence; series mostly up to 76.8 µM
How it was run: as §2

[9] = qHTS RealTime-Glo MT Cell Viability Assay in HepG2 cells - 8 hour (AID 1224873); conditions: RealTime-Glo luminescence; series mostly up to 76.8 µM; also: nearly all actives have a fitted effect of over 55% in size
How it was run: as §4

[10] = qHTS RealTime-Glo MT Cell Viability Assay in HEK293 cells - 40 hour (AID 1224874); conditions: RealTime-Glo luminescence; max response: stronger effect = lower value; also: nearly all actives have a fitted effect of over 50% in size
How it was run: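 Measured as luminescence from the same continuously cultured HEK293 wells at successive time points (0, 8, 16, 24, 32, 40 h) after compound addition. Reagent present from seeding; dosing at 5 h; incubation 37 C.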

[11] = A CellTox Green Cytotoxicity Assay to monitor cytotoxicity in HEK293 cells - 24 hour (AID 1224875); conditions: CellTox Green fluorescence; series mostly up to 76.8 µM; also: nearly all actives have a fitted effect of over 45% in size
How it was run: as §3

[12] = A CellTox Green Cytotoxicity Assay to monitor cytotoxicity in HepG2 cells - 16 hour (AID 1224876); conditions: CellTox Green fluorescence; series mostly up to 76.8 µM; also: nearly all actives have a fitted effect of over 45% in size
How it was run: (§5)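 Fluorescent DNA-binding dye, 600 HepG2 cells/well, 5 h preincubation then compound in DMSO; same plates read at 0–40 h, 37 C.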

[13] = qHTS RealTime-Glo MT Cell Viability Assay in HepG2 cells - 32 hour (AID 1224877); conditions: RealTime-Glo luminescence; series mostly up to 76.8 µM; also: nearly all actives have a fitted effect of over 55% in size
How it was run: as §1

[14] = A CellTox Green Cytotoxicity Assay to monitor cytotoxicity in HepG2 cells - 24 hour (AID 1224878); conditions: CellTox Green fluorescence; series mostly up to 76.8 µM; also: nearly all actives have a fitted effect of over 45% in size
How it was run: as §5

[15] = A CellTox Green Cytotoxicity Assay to monitor cytotoxicity in HepG2 cells - 40 hour (AID 1224879); conditions: CellTox Green fluorescence; series mostly up to 76.8 µM; also: nearly all actives have a fitted effect of over 40% in size
How it was run: as §5

[16] = qHTS assay to identify small molecule agonists of H2AX (AID 1224845; active = well fitted activation curve with a large enough effect in the signal ratio in the repeat runs, not every such curve was filed as active; the % refers to the signal ratio); conditions: CHO-K1 phospho-H2AX Ser139 HTRF, 3 h; series mostly up to 154 µM
How it was run: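 Wild-type CHO-K1 cells plated overnight, then exposed 3 hr at 37C to compounds at 15 concentrations (0.76% DMSO). Lysed, then HTRF anti-pH2AX(S139)-cryptate/anti-H2AX-d2 detection after 24 hr at room temperature; emissions 665 and 620 nm.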

[17] = qHTS assay to identify small molecule agonists of the hypoxia (HIF-1) signaling pathway (AID 1224846; active = well fitted activation curve with a large enough effect in the signal ratio in the repeat runs, not every such curve was filed as active; the % refers to the signal ratio); conditions: HRE-bla ME-180 cells, beta-lactamase ratio, 17 h; series mostly up to 76.8 µM
How it was run: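 In ME-180 cells bearing an HRE-bla construct, 17 h treatment with DMSO-dissolved compounds at 37C was followed by CCF4-AM loading to quantify reporter induction.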

[18] = qHTS assay to identify small molecule agonists of H2AX - cell viability counter screen (AID 1224847; calls by dose curve; also: top concentration of the series differs between compounds; nearly all actives have a fitted effect of over 30% in size); conditions: CHO-K1 viability, CellTiter-Glo luminescence, 3 h; series mostly up to 154 µM
How it was run: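 Cells plated first: CHO-K1, 1000 per well in 10% FBS medium, incubated overnight at 37C. Then 15-point compound titration added (final DMSO 0.76%) for 3 hr. Finally CellTiter-Glo added and luminescence read.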

[19] = qHTS assay to identify small molecule antagonists of the estrogen related receptor (ERR) signaling pathway from Tox21 library (AID 1224848); conditions: ERR reporter cell line, luciferase antagonist mode, 18 h; series mostly up to 92.4 µM; also: nearly all actives have a fitted effect of over 50% in size
How it was run: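 Tox21 10K compounds in DMSO tested for ERR pathway antagonism in NTP's ERR cell line; 18 h, 37 C exposure; ONE-Glo luminescence.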

[20] = qHTS assay to identify small molecule agonists of the estrogen related receptor (ERR) signaling pathway from Tox21 library (AID 1224849; calls by dose curve; also: nearly all actives have a fitted effect of over 15% in size); conditions: ERR reporter cell line, ONE-Glo luciferase, 18 h; at 92.4 µM (top of the series)
How it was run: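 Reporter cells (ERR, NTP source) treated with Tox21 10K compounds 18 h, 37 C. Readout: ONE-Glo luminescence, 30 min RT.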
% is scaled to controls: 0 for no effect and ±100 for the full control effect.

C[C@H]1C(=O)O[C@@H]2CCN3CC=C(COC(=O)[C@](C)(O)[C@]1(C)O)[C@H]23
inactive: Potency [1] | Potency [2] | outcome [3] | Potency [4] | Potency [5] | outcome [6] | Potency [7] | outcome [8] | outcome [9] | max response [10] -22.4% and -7.52% and -7.78% | Potency [11] | Potency [12] | outcome [13] | Potency [14] | Potency [15]

Cc1cccc(C)c1NC(=O)CN1CCCC1=O
inactive: Potency [2] | Potency [16] | outcome [17] | Potency [18] | outcome [3] | Potency [4] | Potency [5] | outcome [6] | Potency [7] | outcome [8] | outcome [9] | max response [10] 1.79% and -7.42% and 6.42% | Potency [11] | Potency [12] | outcome [13] | Potency [14] | Potency [15]

CN1C(=O)CCS(=O)(=O)C1c1ccc(Cl)cc1 (stereo unspecified)
inactive: Potency [1] | Potency [2] | Potency [16] | outcome [3] | Potency [4] | Potency [5] | outcome [6] | Potency [7] | outcome [8] | outcome [9] | max response [10] 4.07% and -0.966% | Potency [11] | Potency [12] | outcome [13] | Potency [15]

Cl[C@H]1OCCO[C@@H]1Cl
inactive: Potency [2] | Potency [16] | outcome [17] | Potency [18] | Potency [19] | activity change, positive = activation [20] -1.08% and -4.01% | outcome [3] | Potency [4] | Potency [5] | outcome [6] | Potency [7] | outcome [8] | outcome [9] | max response [10] 9.41% and 3.91% | Potency [11] | Potency [12] | outcome [13] | Potency [14] | Potency [15]

Nc1ncc([N+](=O)[O-])s1
inactive: Potency [2] | Potency [16] | outcome [17] | Potency [18] | Potency [19] | activity change, positive = activation [20] 2.32% and 6.46% | outcome [3] | Potency [4] | Potency [5] | outcome [6] | Potency [7] | outcome [8] | outcome [9] | Potency [11] | Potency [12] | outcome [13] | Potency [14] | Potency [15]

CNC(=O)O/N=C/C(C)(C)S(C)(=O)=O
inactive: Potency [2] | Potency [16] | outcome [17] | Potency [18] | outcome [3] | Potency [4] | Potency [5] | outcome [6] | Potency [7] | outcome [8] | outcome [9] | max response [10] 3.09% and 0.619% | Potency [11] | Potency [12] | outcome [13] | Potency [14] | Potency [15]
